The values that follow come from article PMC7862700, “An all-to-all approach to the identification of sequence-specific readers for epigenetic DNA modifications on cytosine”.

Holding throughout (assay): DAPPL (digital affinity profiling via proximity ligation, sequencing); 10 mM Tris-HCl pH 7.5, 50 mM NaCl, 1 mM DTT, 4% glycerol, room temperature, 30 min; GST-TFs on glutathione beads, 16-mer random dsDNA library, 0.1% formaldehyde crosslink after washing; high values mean tight binding
Details in all cases: protein: recombinant; tags: N-terminal GST; dsDNA, one strand shown

Assay [1] concerns the target T1, EHF (Homo sapiens, UniProt Q9NZC4 1-300).
T1 sequence: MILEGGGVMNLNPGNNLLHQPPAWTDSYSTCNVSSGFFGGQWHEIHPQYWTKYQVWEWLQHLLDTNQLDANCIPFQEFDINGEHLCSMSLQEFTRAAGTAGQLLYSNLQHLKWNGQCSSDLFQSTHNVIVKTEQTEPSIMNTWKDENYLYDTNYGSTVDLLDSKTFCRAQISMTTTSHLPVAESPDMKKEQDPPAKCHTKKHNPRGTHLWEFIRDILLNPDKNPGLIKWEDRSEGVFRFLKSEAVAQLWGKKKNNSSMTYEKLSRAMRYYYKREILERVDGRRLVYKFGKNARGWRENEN
An outline of the steps:
(§1)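 Binding signal is each hexamer's read frequency for a factor divided by its frequency in the tag-only sample. The factors were GST-fused human transcription factors from yeast, captured on glutathione beads, DNA-barcoded and pooled with that sample. Pools were incubated with 200 nmole of a random double-stranded 16-mer DNA library in Tris/NaCl/DTT/glycerol buffer at room temperature for 30 min, then washed, crosslinked with 0.1% formaldehyde, proximity-ligated with BsaI/T4 ligase (1 h, 37 °C), PCR-amplified and sequenced on an Illumina NextSeq500.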

Assay [2] concerns the target ETV5 (Homo sapiens, UniProt P41161 1-510). In a few lines:
as §1

Assay [3] addresses T2, ETV2 (Homo sapiens, UniProt O00321 1-342).
T2 sequence: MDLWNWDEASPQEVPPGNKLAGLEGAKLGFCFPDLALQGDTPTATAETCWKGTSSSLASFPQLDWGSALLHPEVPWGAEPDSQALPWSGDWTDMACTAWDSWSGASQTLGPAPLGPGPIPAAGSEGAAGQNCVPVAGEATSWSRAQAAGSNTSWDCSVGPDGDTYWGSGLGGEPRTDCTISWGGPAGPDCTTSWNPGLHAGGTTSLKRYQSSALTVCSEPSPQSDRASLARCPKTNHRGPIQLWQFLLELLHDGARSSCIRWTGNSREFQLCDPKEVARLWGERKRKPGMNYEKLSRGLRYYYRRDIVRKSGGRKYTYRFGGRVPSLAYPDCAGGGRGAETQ
In a few lines:
as §1

In assay [4] the target is T3, ELF3 (Homo sapiens, UniProt P78545 1-371).
T3 sequence: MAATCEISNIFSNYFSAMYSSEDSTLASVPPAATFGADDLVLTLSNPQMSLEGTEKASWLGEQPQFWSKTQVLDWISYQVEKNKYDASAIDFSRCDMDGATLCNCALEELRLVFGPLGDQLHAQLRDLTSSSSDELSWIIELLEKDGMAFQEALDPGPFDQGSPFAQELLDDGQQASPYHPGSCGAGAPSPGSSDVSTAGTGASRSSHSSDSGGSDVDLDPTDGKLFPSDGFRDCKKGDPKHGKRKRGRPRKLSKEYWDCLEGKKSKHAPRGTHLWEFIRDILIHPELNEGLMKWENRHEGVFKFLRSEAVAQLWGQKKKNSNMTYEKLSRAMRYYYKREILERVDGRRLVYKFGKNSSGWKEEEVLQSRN
In a few lines: as §1

Assay [5] addresses T4, ERF (Homo sapiens, UniProt P50548 1-548).
T4 sequence: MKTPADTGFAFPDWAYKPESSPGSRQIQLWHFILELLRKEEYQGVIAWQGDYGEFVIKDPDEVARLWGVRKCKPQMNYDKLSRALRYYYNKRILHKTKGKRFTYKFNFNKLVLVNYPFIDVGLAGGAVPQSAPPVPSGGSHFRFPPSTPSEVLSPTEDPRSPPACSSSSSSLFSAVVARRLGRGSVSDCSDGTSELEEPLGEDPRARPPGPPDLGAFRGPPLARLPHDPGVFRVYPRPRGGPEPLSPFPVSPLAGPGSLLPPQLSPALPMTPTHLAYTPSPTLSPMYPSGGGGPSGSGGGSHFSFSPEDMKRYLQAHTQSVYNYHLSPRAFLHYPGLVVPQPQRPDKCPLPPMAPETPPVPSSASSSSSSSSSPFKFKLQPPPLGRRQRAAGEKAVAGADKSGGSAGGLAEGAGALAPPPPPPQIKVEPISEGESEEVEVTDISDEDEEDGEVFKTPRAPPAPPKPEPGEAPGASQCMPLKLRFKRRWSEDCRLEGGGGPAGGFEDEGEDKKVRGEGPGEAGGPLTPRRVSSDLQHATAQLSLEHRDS
In a few lines:
as §1

Assay [6] addresses T5, ETS2 (Homo sapiens, UniProt P15036 1-469).
T5 sequence: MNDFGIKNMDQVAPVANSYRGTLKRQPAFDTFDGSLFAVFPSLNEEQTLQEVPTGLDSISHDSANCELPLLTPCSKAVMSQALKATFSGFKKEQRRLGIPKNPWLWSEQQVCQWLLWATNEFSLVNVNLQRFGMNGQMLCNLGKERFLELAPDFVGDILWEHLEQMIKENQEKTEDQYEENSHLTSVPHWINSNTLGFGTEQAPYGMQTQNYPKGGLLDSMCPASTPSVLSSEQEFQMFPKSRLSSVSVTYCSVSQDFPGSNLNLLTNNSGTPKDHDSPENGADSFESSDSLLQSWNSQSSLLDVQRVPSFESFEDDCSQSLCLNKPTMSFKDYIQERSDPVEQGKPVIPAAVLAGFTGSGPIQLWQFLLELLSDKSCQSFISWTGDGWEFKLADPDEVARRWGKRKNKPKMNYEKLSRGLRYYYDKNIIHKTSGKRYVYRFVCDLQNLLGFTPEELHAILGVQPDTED
An outline of the steps:
as §1

The target of assay [7] is T6, ETV7 (Homo sapiens, UniProt Q9Y603 1-341).
T6 sequence: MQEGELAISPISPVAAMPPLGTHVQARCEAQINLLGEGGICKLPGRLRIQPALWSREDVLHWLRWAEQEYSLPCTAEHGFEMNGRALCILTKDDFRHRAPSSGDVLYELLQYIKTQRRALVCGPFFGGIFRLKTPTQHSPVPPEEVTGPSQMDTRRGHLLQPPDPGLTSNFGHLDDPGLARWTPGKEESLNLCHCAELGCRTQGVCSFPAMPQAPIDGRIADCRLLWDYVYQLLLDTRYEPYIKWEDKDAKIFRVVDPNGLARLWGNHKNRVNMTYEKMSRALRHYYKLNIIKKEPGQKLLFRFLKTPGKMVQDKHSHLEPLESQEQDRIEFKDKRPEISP
In a few lines: as §1

For assay [8], the target named is T7, ELK1 (Homo sapiens, UniProt P19419 1-428).
T7 sequence: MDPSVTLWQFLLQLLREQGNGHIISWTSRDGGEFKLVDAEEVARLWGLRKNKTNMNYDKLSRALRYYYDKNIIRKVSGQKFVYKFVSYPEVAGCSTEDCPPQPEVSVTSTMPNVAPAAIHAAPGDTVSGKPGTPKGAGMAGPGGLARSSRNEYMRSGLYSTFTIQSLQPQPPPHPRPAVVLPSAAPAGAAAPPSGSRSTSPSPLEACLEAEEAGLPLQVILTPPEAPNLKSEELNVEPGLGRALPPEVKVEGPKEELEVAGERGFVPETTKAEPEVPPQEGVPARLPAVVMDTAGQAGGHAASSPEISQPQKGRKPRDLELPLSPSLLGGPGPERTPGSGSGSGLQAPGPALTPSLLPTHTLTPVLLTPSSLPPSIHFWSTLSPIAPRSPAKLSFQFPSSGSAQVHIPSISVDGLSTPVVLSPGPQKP
An outline of the steps: as §1

In assay [9] the target is T8, GABPA (Homo sapiens, UniProt Q06546 1-454).
T8 sequence: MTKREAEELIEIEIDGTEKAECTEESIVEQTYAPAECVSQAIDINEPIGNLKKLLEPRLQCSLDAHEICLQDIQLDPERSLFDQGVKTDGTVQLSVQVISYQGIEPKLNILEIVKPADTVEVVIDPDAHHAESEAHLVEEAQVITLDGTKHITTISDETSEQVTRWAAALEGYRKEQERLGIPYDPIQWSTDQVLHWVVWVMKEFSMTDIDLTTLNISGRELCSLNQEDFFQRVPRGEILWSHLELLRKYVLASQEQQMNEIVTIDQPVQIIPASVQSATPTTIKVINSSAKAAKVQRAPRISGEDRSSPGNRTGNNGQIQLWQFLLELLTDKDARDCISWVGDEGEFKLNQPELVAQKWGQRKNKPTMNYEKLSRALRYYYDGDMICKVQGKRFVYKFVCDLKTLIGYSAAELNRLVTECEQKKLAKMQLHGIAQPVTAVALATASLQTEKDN
In a few lines:
as §1

Assay [10] has as its target T9, ERG (Homo sapiens, UniProt P11308 1-479).
T9 sequence: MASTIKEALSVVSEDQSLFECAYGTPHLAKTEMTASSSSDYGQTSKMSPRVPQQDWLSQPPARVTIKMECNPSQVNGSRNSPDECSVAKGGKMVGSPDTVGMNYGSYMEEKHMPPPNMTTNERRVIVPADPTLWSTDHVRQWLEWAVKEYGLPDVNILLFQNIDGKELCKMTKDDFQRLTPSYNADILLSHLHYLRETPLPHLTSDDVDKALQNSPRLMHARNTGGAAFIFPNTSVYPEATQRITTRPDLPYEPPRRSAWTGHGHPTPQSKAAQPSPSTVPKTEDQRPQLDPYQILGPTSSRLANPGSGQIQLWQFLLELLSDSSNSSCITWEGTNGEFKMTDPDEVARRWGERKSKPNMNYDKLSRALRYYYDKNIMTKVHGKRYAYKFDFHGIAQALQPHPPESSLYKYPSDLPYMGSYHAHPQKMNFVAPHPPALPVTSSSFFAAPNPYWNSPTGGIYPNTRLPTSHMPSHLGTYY
An outline of the steps: as §1

Assay [11] addresses SPIB (Homo sapiens, UniProt Q01892 1-262). In a few lines:
as §1

Assay [12] concerns the target T10, ELK4 (Homo sapiens, UniProt P28324-2 1-405).
T10 sequence: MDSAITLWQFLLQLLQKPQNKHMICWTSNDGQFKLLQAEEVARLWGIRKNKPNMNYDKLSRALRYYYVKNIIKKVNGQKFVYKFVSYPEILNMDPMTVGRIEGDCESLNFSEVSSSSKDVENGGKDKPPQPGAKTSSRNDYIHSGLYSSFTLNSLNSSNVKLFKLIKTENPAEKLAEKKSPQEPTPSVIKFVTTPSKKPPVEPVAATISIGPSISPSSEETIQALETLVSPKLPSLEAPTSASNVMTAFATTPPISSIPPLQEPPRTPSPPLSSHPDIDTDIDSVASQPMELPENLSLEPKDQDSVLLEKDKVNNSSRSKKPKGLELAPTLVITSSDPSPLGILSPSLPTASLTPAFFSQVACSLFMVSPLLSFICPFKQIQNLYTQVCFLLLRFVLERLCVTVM
An outline of the steps:
as §1

Assay [13] has as its target T11, ETV3 (Homo sapiens, UniProt P41162-2 1-143).
T11 sequence: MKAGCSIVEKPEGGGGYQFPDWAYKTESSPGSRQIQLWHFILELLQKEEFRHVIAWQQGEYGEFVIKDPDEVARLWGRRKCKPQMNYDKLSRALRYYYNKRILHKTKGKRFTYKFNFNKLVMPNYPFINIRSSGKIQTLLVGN
An outline of the steps:
as §1

Sequence of ETV5 (P41161 whole entry): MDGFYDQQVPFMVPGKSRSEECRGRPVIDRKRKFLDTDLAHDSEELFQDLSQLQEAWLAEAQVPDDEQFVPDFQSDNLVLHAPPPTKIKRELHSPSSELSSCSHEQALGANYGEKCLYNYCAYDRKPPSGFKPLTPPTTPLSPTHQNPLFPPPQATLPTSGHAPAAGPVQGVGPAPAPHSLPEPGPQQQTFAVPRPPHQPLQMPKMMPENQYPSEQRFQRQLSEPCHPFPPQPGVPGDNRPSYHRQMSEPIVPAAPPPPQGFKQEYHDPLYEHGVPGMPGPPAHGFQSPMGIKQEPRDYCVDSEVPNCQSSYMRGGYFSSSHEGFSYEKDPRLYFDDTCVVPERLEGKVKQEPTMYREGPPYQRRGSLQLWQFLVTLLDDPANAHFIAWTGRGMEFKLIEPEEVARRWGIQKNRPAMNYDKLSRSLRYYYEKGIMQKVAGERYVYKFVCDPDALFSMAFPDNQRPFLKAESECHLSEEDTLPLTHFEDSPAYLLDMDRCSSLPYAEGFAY
Sequence of SPIB (Q01892 whole entry): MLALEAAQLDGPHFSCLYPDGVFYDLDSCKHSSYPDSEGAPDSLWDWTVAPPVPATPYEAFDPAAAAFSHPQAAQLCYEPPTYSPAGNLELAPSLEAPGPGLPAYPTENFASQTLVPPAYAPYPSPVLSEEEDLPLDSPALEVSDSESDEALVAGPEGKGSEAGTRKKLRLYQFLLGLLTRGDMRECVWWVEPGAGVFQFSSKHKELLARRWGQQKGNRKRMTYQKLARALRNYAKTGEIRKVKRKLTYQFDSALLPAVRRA

Consider CGAACG, for which the binding signal in assay [1] was 1 fold enrichment (6-mer frequency, TF over GST control); in assay [2], 1.03 fold enrichment (6-mer frequency, TF over GST control); in assay [3], 1.09 fold enrichment (6-mer frequency, TF over GST control); in [4], 1.05 fold enrichment (6-mer frequency, TF over GST control); in assay [5], 1.11 fold enrichment (6-mer frequency, TF over GST control); in assay [6] it was 1.03 fold enrichment (6-mer frequency, TF over GST control). For the same sequence, the binding signal in [7] is 1.02 fold enrichment (6-mer frequency, TF over GST control).
As to TAGTAG, the binding signal was 1.02 fold enrichment (6-mer frequency, TF over GST control) in assay [8]; 1.01 fold enrichment (6-mer frequency, TF over GST control) in [9]; 1.01 fold enrichment (6-mer frequency, TF over GST control) in [10]; 1.02 fold enrichment (6-mer frequency, TF over GST control) in [11]; 1.04 fold enrichment (6-mer frequency, TF over GST control) in assay [2]; 1.02 fold enrichment (6-mer frequency, TF over GST control) in [12]. The binding signal in assay [4] is 1.1 fold enrichment (6-mer frequency, TF over GST control); in assay [5], 1.02 fold enrichment (6-mer frequency, TF over GST control); in assay [6], 1.06 fold enrichment (6-mer frequency, TF over GST control); in [13], 1.13 fold enrichment (6-mer frequency, TF over GST control).
